From PubChem BioAssay
L3MBTL1 inh = L3MBTL1 (human) inhibition | 0.66% of 230,000 active | AlphaScreen L3MBTL1–H3K9me1 peptide binding | AID 485360 | Potency, µM (top dose mostly 57.1 µM), for inactives: top-dose activity, negative = inhibition, hits mostly inhibitors; also: nearly all actives have a fitted effect of over 60% in size
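L3MBTL1 (50 nM) pre-complexed 30 min with biotinylated H3(1-15)K9me1 peptide (75 nM), then compounds added for 30 min at room temperature; AlphaScreen streptavidin donor/nickel chelate acceptor beads (10 ug/mL final) read after 30 min dark incubation.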
RECQ1 inh = inhibitors of human RECQ1 DNA helicase | P46063 | RECQ1 DNA unwinding, red fluorescence kinetic read | Potency, µM (highest dose often 57.3 µM), for inactives: at the top dose activity, negative = inhibition, hits mostly inhibitors | 0.54% of 240,000 active;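 also: plate controls were vehicle for no effect and no enzyme for full effect; nearly all actives have a fitted effect of over 30% in size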
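RECQ1T1 50 nM; forked duplex (20 bp + 30-nt ss tails) 200 nM, ATP 2 mM final; pH 8.0, 2 mM MgCl2, 2.5 ug/ml poly(dI-dC); 15 min compound preincubation; discontinuous kinetic read over 2 h at RT.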
APEX1 inh = blocks human APE1 abasic DNA cleavage | P27695 | recombinant APE1, TAMRA/BHQ-2 abasic DNA cleavage fluorescence | Potency, µM (doses to about 65.8 µM), without a hit: top-dose activity change, negative = inhibition, hits mostly inhibitors | 0.35% of 350,000 active;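 also: plate controls were vehicle for no effect and reference inhibitor for full effect; nearly all actives have a fitted effect of over 55% in size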
Target sequence (P27695 whole entry, looked up): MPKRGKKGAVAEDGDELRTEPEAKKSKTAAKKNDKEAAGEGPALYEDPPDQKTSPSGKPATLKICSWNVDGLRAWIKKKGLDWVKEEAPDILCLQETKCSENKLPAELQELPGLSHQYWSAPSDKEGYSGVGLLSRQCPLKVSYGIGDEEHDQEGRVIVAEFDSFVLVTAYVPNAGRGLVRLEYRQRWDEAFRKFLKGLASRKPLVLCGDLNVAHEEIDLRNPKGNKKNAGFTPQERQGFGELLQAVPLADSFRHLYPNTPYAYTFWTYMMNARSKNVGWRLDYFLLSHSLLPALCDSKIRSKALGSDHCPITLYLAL
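Kinetic fluorescence read (525 ex/598 em nm, three reads 60 s apart) of AP-site incision; signal = third minus first read. Enzyme 0.75 nM, dual-labelled THF duplex 50 nM, compound preincubation 15 min RT.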
JMJD2E inh = JMJD2E (human) inhibition; Potency, µM (doses to about 57.1 µM), for inactives: top-dose activity change, negative = inhibition, usual class: inhibitors; JMJD2E catalytic domain, FDH-coupled NADH fluorescence (FDH is formaldehyde dehydrogenase); 1.6% of 230,000 active; AID 2147; active = well fitted inhibition curve with a large enough effect, not every such curve was filed as active; inconclusive = small, poorly fitted or top-dose-only effect, or another doubt; inactive = no such curve, though single readings can be large or run the other way;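 also: 0% = wells with enzyme and -100% = buffer wells without enzyme; nearly all actives have a fitted effect of over 50% in size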
Target sequence (B2RXH2 1-337 limits assumed): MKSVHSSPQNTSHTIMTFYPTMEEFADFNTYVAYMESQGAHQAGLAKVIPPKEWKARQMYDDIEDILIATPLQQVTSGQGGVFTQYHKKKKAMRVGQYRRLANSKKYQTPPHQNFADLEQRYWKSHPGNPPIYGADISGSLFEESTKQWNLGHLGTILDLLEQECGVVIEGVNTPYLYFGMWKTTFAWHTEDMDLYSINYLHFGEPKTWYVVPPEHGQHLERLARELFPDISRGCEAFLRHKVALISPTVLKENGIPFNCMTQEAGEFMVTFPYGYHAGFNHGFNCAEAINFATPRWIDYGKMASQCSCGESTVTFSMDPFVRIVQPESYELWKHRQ
BLM inh = blocks DNA unwinding by human BLM helicase | recombinant BLM DNA unwinding, fluorescence dequenching | Potency, µM (top dose mostly 56.1 µM), for the others: at the highest dose activity change, negative = inhibition, actives largely listed as inhibitors | 0.2% of 350,000 active | AID 2528;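 also: plate controls were vehicle for no effect and no enzyme for full effect; nearly all actives have a fitted effect of over 35% in size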
TDP1 inh = TDP1 (human) enzyme inhibition | Q9NUW8 | recombinant TDP1, AlphaScreen DNA substrate cleavage | Potency, µM (series often up to 130 µM), without a hit: at the top dose activity change, negative = inhibition, usual class: inhibitors | 0.28% of 350,000 active | AID 485290; also: nearly all actives have a fitted effect of over 40% in size
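Recombinant human Tdp1 (E. coli-expressed, 1 nM final) preincubated with compounds 15 min at room temperature, then 5'-biotin/3'-phosphotyrosine-FITC DNA substrate (15 nM final) added for 5 min. AlphaScreen beads (10 ug/ml final) added 10 min; cleavage lowers signal.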
* = called active by the depositor; i = inactive; u = inconclusive; x = no result given; [ ] = remark or other dose. This excerpt belongs to a sample that is enriched for hits. Unless noted, calls follow the shape of the dose curve; as a rule, active = well fitted curve in the direction sought with a large enough effect; inconclusive = small, poorly fitted or top-dose-only effect, or another doubt; inactive = no such curve, though single readings can be large; an effect the other way counts as inactive or inconclusive. Unless noted, % is scaled to controls: 0 for no effect and ±100 for the full control effect; potency is read from the fitted curve at half-maximal effect.

SMILES	L3MBTL1 inh	RECQ1 inh	APEX1 inh	JMJD2E inh	BLM inh	TDP1 inh
Cc1ccc(-n2nc(C)c3c2OC(N)=C(C#N)C3c2ccc(F)cc2)cc1 (centres undefined)	x	4%	-1%	-5%	-2%	5%
COc1ccc(OC)c(N=c2ssnc2Cl)c1	-7%	-6%	-4%	13µM*	-1%	6%
Cc1ccc(S(=O)(=O)c2c(Nc3cc(F)ccc3F)sc(C(=O)c3ccc(F)cc3)c2N)cc1	x	x	x	x	-13%	2%
CC(C)N1C(=O)S/C(=C\c2ccc(-c3ccc(Cl)c(C(=O)O)c3)o2)C1=O	u	x	-24%	x	1%	25µM*
C=C(C)C(O)/C=C/c1cccc(OC)c1 (centres undefined)	x	7%[11.5 µM]	u	x	-3%[12.4 µM]	6%[21 µM]
Oc1ccc(CNc2ccccc2)c2cccnc12	u	-5%	3%	8.9µM*	-7%	9%
COc1cc(O)c(/C=N/NC(=O)c2ccncc2)c(OC)c1[N+](=O)[O-]	x	-6%	-7%	22µM*	-4%	10%
Cn1cncc1C#Cc1c(C=O)n(C)c2ccccc12	3%	x	-8%	x	x	56µM*
Cc1ccc(CNc2ccc(N3CCNCC3=O)cc2)cc1	x	x	-4%	x	x	x
Cc1cn(C2OC(COC(=O)c3ccccc3)C(OC(=O)c3ccccc3)C2OC(=O)c2ccccc2)c(=O)[nH]c1=O (centres undefined)	-15%	i	1%	5%	-6%	5%
Cn1c(=O)c2c(nc(Cl)n2CCOc2ccccc2)n(C)c1=O	x	x	8%	x	-6%	4%[56.1 µM]
CC(=O)N1CCOc2cc(S(=O)(=O)NCc3ccc(C)cc3)c(C)cc21	x	x	x	x	-5%	8%
O=C(N/N=C/c1c(Cl)cccc1Cl)c1ccc(-n2cnnn2)cc1	-3%	x	18%	x	x	56µM*
C/C(=N\NC(=O)c1cc(C)nc2ccccc12)c1ccncc1	x	x	-5%	x	0%	1%
N#Cc1cc2c(OCC(O)CN3CCN(C(c4ccccc4)c4ccccc4)CC3)cccc2[nH]1 (centres undefined)	x	-7%	-9%	x	x	12%
COc1cc(C)c2c(c1C=O)Oc1c(c(C)c(O)c3c1C(O)OC3=O)OC2=O (centres undefined)	u	14µM*	13µM*	u	-2%	x
C[C@H]1Cc2c(-c3ccccc3)nc3c(c2CO1)CN(S(=O)(=O)c1ccc(C#N)cc1)CC3	x	i[11.5 µM]	-9%[12.4 µM]	3%[11.4 µM]	0%[12.4 µM]	16%[12.3 µM]
O=C(CN1C(=O)S/C(=C\c2ccc(Cl)cc2)C1=O)NNC(=O)c1ccccc1O	-2%	-8%	2%	18µM*	-12%	-2%
Cc1cccc(NC(=O)CSc2nc(-c3ccco3)nc3cc(=O)[nH]n23)c1	3%	x	63%	x	-5%	45µM*
Cc1ccc(NC(=O)/C(=C\c2ccc([N+](=O)[O-])cc2)NC(=O)c2ccccc2)cc1	2%	12%	14%	-1%	-4%	2%
CO[C@@H]1C=CO[C@]2(C)Oc3c(C)c(O)c4c(O)c(c(C=NN5CCN(C)CC5)c(O)c4c3C2=O)NC(=O)C(C)=CC=C[C@H](C)[C@H](O)[C@H](C)[C@H](O)[C@H](C)[C@H](OC(C)=O)[C@H]1C	x	i	-1%[21 µM]	-29%[25.5 µM]	2%[21.4 µM]	12%[21 µM]
O=C(O)c1ccc(NC(=S)NC(=O)c2ccc3ccccc3c2)cc1	x	x	u	x	-2%	32µM*
Cc1cc(C(=O)N/N=C/c2cc(Cl)cc([N+](=O)[O-])c2O)n[nH]1	-28%	-2%	-3%	18µM*	-4%	6%
CCc1nc2ccccc2c(=O)n1NC(=O)c1c(O)c2cccc3c2n(c1=O)CCC3	x	5%	5%	12%	-3%	3%
O=C1c2ccccc2C(=O)N1c1ccncc1	x	x	x	x	x	5%
SMILES	L3MBTL1 inh	RECQ1 inh	APEX1 inh	JMJD2E inh	BLM inh	TDP1 inh
COc1ccc(CC(=O)OC(C)C(=O)c2ccc(C)cc2)cc1 (centres undefined)	x	x	-6%	x	-7%	79µM*
CCn1c(SCC(=O)N/N=C/C=C\c2ccco2)nc2ccccc21	32µM*	u	u	u	u	-8%
Cc1c(C(=O)N(Cc2ccc(N(C)C)cc2)CC2CCCO2)oc2ccc(Br)cc12 (centres undefined)	x	x	x	x	-6%	12%
COc1cc(C(CC(=O)N2CCCC2)c2c(OC)cc(OC)c3c(-c4ccccc4)cc(=O)oc23)cc(OC)c1OC (centres undefined)	x	18µM*	u	2%	-22%	-12%
Cc1c(C)c2c(c(C)c1OC(=O)CCC(=O)O)CC[C@@](C)(CCC[C@H](C)CCC[C@H](C)CCCC(C)C)O2	x	x	x	x	-30%	x
CSc1nc(N2CCN(CCO)CC2)c2sc3nc(-c4ccco4)c4c(c3c2n1)CCC4	-7%	-2%	17%	-25%	13µM*	4%
CCOC(=O)c1sc2ccccc2c1S(=O)(=O)N1CCN(c2cccc(C)c2)C(C)C1 (centres undefined)	x	x	x	x	-7%	6%
C=CCOc1c(Cl)cc(CNc2ccc(N(C)C)cc2)cc1OC	13µM*	3%	0%	3%	2%	3%
COc1ccccc1NC(=S)NNC(=O)c1nn(C)cc1Cl	7%	-1%	-9%	10µM*	1%	3%
O=C(Nc1nc(-c2ccccn2)cs1)c1ccc([N+](=O)[O-])o1	13µM*	-11%	-12%	u	-18%	4%
O=C(Nc1nc(-c2ccccn2)cs1)c1cc(Cl)ccc1[N+](=O)[O-]	10µM*	-3%	-3%	u	-10%	12%
Cc1ccc(Cn2c(=O)c3c(nc4n3CCN4c3cc(C)cc(C)c3)n(C)c2=O)cc1	x	x	x	x	-3%	0%
CCN1C(=O)[C@H]2[C@H]3[C@H](O)[C@H](O)C/C(=N/O[C@@H](C)c4cn([C@H]5COC[C@H]5O)nn4)[C@@H]3CC[C@@H]2C1=O	x	-1%[11.5 µM]	32%[12.4 µM]	x	5%[12.4 µM]	-1%[21 µM]
COc1ccc(-c2nnc(NC(=O)c3ccco3)s2)cc1	x	x	-8%	x	-18%	40µM*
O=C(Nc1nc(-c2ccccc2)cs1)C1COc2ccccc2O1 (centres undefined)	x	-9%	4%	-3%	-7%	5%
